Source: PubChem BioAssay AID1159580 (chemical genetic matrix, 2015)
The campaign covered roughly 5,500 compounds. About 2,000 (36%) were called active. About 18% were inconclusive and are not listed. Rule as the data show it: active = normalized growth mostly below about 0.91 (no sharp cut-off); inconclusive = no clear call, values can overlap the other calls; inactive = mostly above about 0.92. The list shows a part of the results.

Test: chemical genetic growth profiling, strain panel (AID 1159580);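 also: tested at 20 µM; growth read once vehicle control cultures reached saturation at 30 °C; 1 = growth at the plate median or of vehicle wells; lower values mean less growth of the strain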
Conditions: growth OD

Measured: normalized growth

Clc1ccc(COC(Cn2ccnc2)c2ccc(Cl)cc2Cl)c(Cl)c1 (configuration not stated)
active: S. cerevisiae deletion strains, locus YJR075W, strain HOC1, active compounds read low 0.0654 | S. cerevisiae deletion strains, locus YKL009W, strain mrt4, active compounds read low 0.0991 | S. cerevisiae deletion strains, locus YKL068W, active compounds read low 0.0685 | S. cerevisiae deletion strains, locus YKL085W, strain MDH1 (second series), active compounds read low 0.0665 | S. cerevisiae deletion strains, locus YKL085W, strain MDH1, active compounds read low 0.0665 | S. cerevisiae deletion strains, locus YKL160W, strain elf1, active compounds read low 0.0826 | S. cerevisiae deletion strains, locus YKL190W, strain CNB1, active compounds read low 0.046 | S. cerevisiae deletion strains, locus YKR001C, strain vps1, active compounds read low 0.0634 | S. cerevisiae deletion strains, locus YKR026C, strain gcn3, active compounds read low 0.0698 | S. cerevisiae deletion strains, locus YKR091W, strain srl3, active compounds read low 0.0616 | S. cerevisiae deletion strains, locus YLL001W, strain dnm1, active compounds read low 0.0638 | S. cerevisiae deletion strains, locus YLL026W, active compounds read low 0.0593 | S. cerevisiae deletion strains, locus YLL041C, strain sdh2, active compounds read low 0.0595 | S. cerevisiae deletion strains, locus YLR027C, strain aat2, active compounds read low 0.0575 | S. cerevisiae deletion strains, locus YLR039C, strain RIC1, active compounds read low 0.0754 | S. cerevisiae deletion strains, locus YLR058C, strain SHM2, active compounds read low 0.0389 | S. cerevisiae deletion strains, locus YLR102C, strain apc9, active compounds read low 0.0667 | S. cerevisiae deletion strains, locus YLR113W, strain HOG1, active compounds read low 0.128 | S. cerevisiae deletion strains, locus YLR221C, strain rsa3, active compounds read low 0.0643 | S. cerevisiae deletion strains, locus YLR258W, strain gsy2, active compounds read low 0.0636 | S. cerevisiae deletion strains, locus YLR262C, strain YPT6 (second series), active compounds read low 0.0835 | S. cerevisiae deletion strains, locus YLR262C, strain YPT6, active compounds read low 0.0925 | S. cerevisiae deletion strains, locus YLR268W, strain sec22, active compounds read low 0.0664 | S. cerevisiae deletion strains, locus YLR320W, strain mms22, active compounds read low 0.087 | S. cerevisiae deletion strains, locus YLR330W, strain CHS5, active compounds read low 0.0522 | S. cerevisiae deletion strains, locus YLR342W, strain FKS1 (second series), active compounds read low 0.0607 | S. cerevisiae deletion strains, locus YLR342W, strain FKS1, active compounds read low 0.0655 | S. cerevisiae deletion strains, locus YLR357W, strain rsc2, active compounds read low 0.124 | S. cerevisiae deletion strains, locus YLR370C, strain arc18, active compounds read low 0.064 | S. cerevisiae deletion strains, locus YLR371W, strain rom2, active compounds read low 0.0643 | S. cerevisiae deletion strains, locus YLR384C, strain iki3, active compounds read low 0.0632 | S. cerevisiae deletion strains, locus YLR418C, strain cdc73, active compounds read low 0.104 | S. cerevisiae deletion strains, locus YML016C, strain PPZ1, active compounds read low 0.0516 | S. cerevisiae deletion strains, locus YML032C, strain rad52, active compounds read low 0.0665 | S. cerevisiae deletion strains, locus YML120C, strain ndi1, active compounds read low 0.0587 | S. cerevisiae deletion strains, locus YML124C, strain tub3, active compounds read low 0.058 | S. cerevisiae deletion strains, locus YMR058W, strain fet3, active compounds read low 0.0613 | S. cerevisiae deletion strains, locus YMR078C, strain ctf18, active compounds read low 0.0692 | S. cerevisiae deletion strains, locus YMR125W, strain sto1, active compounds read low 0.0759 | S. cerevisiae deletion strains, locus YMR129W, active compounds read low 0.0593 | S. cerevisiae deletion strains, locus YMR205C, strain PFK2, active compounds read low 0.0878 | S. cerevisiae deletion strains, locus YMR223W, strain ubp8, active compounds read low 0.0663 | S. cerevisiae deletion strains, locus YMR231W, strain pep5, active compounds read low 0.171 | S. cerevisiae deletion strains, locus YMR263W, strain SAP30, active compounds read low 0.062 | S. cerevisiae deletion strains, locus YMR307W, strain GAS1, active compounds read low 0.107 | S. cerevisiae deletion strains, locus YNL067W, strain RPL9B, active compounds read low 0.0502 | S. cerevisiae deletion strains, locus YNL071W, strain lat1, active compounds read low 0.0615 | S. cerevisiae deletion strains, locus YNL128W, strain TEP1, active compounds read low 0.0612 | S. cerevisiae deletion strains, locus YNL153C, strain GIM3, active compounds read low 0.0486 | S. cerevisiae deletion strains, locus YNL183C, strain NPR1, active compounds read low 0.00703 | S. cerevisiae deletion strains, locus YNL209W, strain ssb2, active compounds read low 0.0642 | S. cerevisiae deletion strains, locus YNL233W, strain BNI4, active compounds read low 0.0542 | S. cerevisiae deletion strains, locus YNL248C, strain rpa49, active compounds read low 0.0801 | S. cerevisiae deletion strains, locus YNL250W, strain rad50, active compounds read low 0.0712 | S. cerevisiae deletion strains, locus YNL271C, strain bni1, active compounds read low 0.0673 | S. cerevisiae deletion strains, locus YNL298W, strain CLA4, active compounds read low 0.0653 | S. cerevisiae deletion strains, locus YNL307C, strain MCK1, active compounds read low 0.0672 | S. cerevisiae deletion strains, locus YNL322C, strain KRE1 (second series), active compounds read low 0.0752 | S. cerevisiae deletion strains, locus YNL322C, strain KRE1, active compounds read low 0.0472 | S. cerevisiae deletion strains, locus YNR049C, strain mso1, active compounds read low 0.0611 | S. cerevisiae deletion strains, locus YNR052C, strain pop2, active compounds read low 0.0593 | S. cerevisiae deletion strains, locus YOL006C, strain TOP1, active compounds read low 0.0836 | S. cerevisiae deletion strains, locus YOL012C, strain htz1 0.185 | S. cerevisiae deletion strains, locus YOL147C, strain pex11, active compounds read low 0.059 | S. cerevisiae deletion strains, locus YOR001W, strain rrp6, active compounds read low 0.0687 | S. cerevisiae deletion strains, locus YOR061W, strain CKA2, active compounds read low 0.0316 | S. cerevisiae deletion strains, locus YOR069W, strain VPS5, active compounds read low 0.052 | S. cerevisiae deletion strains, locus YOR070C, strain gyp1, active compounds read low 0.061 | S. cerevisiae deletion strains, locus YOR080W, strain dia2, active compounds read low 0.0651 | S. cerevisiae deletion strains, locus YOR083W, strain WHI5, active compounds read low 0.0643 | S. cerevisiae deletion strains, locus YOR106W, strain vam3, active compounds read low 0.0643 | S. cerevisiae deletion strains, locus YOR136W, strain idh2, active compounds read low 0.0723 | S. cerevisiae deletion strains, locus YOR144C, strain elg1, active compounds read low 0.0556 | S. cerevisiae deletion strains, locus YOR184W, strain ser1, active compounds read low 0.0771 | S. cerevisiae deletion strains, locus YOR231W, strain MKK1, active compounds read low 0.112 | S. cerevisiae deletion strains, locus YOR265W, strain rbl2, active compounds read low 0.0604 | S. cerevisiae deletion strains, locus YOR270C, strain vph1, active compounds read low 0.0973 | S. cerevisiae deletion strains, locus YOR290C, strain snf2, active compounds read low 0.0739 | S. cerevisiae deletion strains, locus YOR316C, strain cot1, active compounds read low 0.0648 | S. cerevisiae deletion strains, locus YPL051W, strain arl3, active compounds read low 0.0665 | S. cerevisiae deletion strains, locus YPL055C, strain LGE1, active compounds read low 0.0731 | S. cerevisiae deletion strains, locus YPL078C, strain atp4, active compounds read low 0.0694 | S. cerevisiae deletion strains, locus YPL106C, strain sse1, active compounds read low 0.128 | S. cerevisiae deletion strains, locus YPL240C, strain hsp82, active compounds read low 0.0639 | S. cerevisiae deletion strains, locus YPL241C, strain CIN2, active compounds read low 0.0503 | S. cerevisiae deletion strains, locus YPL256C, strain CLN2, active compounds read low 0.129 | S. cerevisiae deletion strains, locus YPR119W, strain clb2, active compounds read low 0.0606 | S. cerevisiae deletion strains, locus YPR141C, strain kar3, active compounds read low 0.0743 | S. cerevisiae deletion strains, locus YPR163C, strain tif3, active compounds read low 0.079 | S. cerevisiae deletion strains, locus YPR167C, strain met16, active compounds read low 0.0606 | S. cerevisiae deletion strains, strain wtn01, active compounds read low 0.0603 | S. cerevisiae strains, strain wild type, active compounds read low 0.0493
